From PubChem BioAssay
Calls of active or inactive are those of the source.

Columns and labels:
[1] = small molecules captured by biotinylated probe aFSTL3 – biochemical, small-molecule microarray, fluorescence 635/667, stem cell growth factor project, primary screen (AID 1064); conditions: higher = more signal;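 also: measures binding of the biotinylated anti-FSTL3 antibody to printed compounds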
[2] = binders from COS7 lysate, DM2A8 probe, primary screen, torsin A project, cell lysate, small-molecule microarray, fluorescence 635/667 (AID 1065); conditions: higher = more signal, COS7 lysate expressing mutant human TOR1A
[3] = small molecules captured by biotinylated probe aFGF2 – biochemical, small-molecule microarray, fluorescence 635/667, stem cell growth factor project, primary screen (AID 1067); conditions: higher = more signal;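 also: measures binding of biotinylated aFGF2 protein to printed compounds on slides; z-score merges feature fluorescence and signal-to-noise across triplicate slides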
[4] = small molecules captured by biotinylated probe aFGF10 – biochemical, small-molecule microarray, fluorescence 635/667, stem cell growth factor project, primary screen (AID 1071); conditions: higher = more signal;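 also: score merges 667 nm spot intensity and signal to noise from triplicate slides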
[5] = molecular target: Neurogenic locus notch homolog protein 2 (Homo sapiens) (UniProt Q04721); assay: small molecules binding Notch2 protein – biochemical, small-molecule microarray, 635 nm fluorescence, stem cell growth factors, primary screen (AID 1073); conditions: higher = more signal
[6] = molecular target: Pro-neuregulin-1, membrane-bound isoform (Homo sapiens) (UniProt Q02297); assay: small molecules binding neuregulin-1 protein – biochemical, small-molecule microarray, fluorescence 635/667, psychiatric disease protein project, primary screen (AID 1075); conditions: NRG1 binding, 635 nm fluorescence, higher = more signal;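 also: score combines 667 nm spot fluorescence with signal to noise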
[7] = tested on: Neuregulin-1 EGF-like domain; assay: small molecules binding NRG1 EGF domain – biochemical, small-molecule microarray, 635 nm fluorescence, primary screen (AID 1081); conditions: higher = more signal;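 also: binding of the protein to compounds printed on small-molecule microarray slides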
[8] = FRG1 expression reporter modulators in myotubes – cell-based, C2C12 myotubes, firefly/Renilla luciferase, luminescence, FRG1 inhibition for FSHD, primary screen (AID 1084); conditions: FRG1 promoter luciferase, higher = more signal, called active from +8 up or from −8 down
[9] = small molecules captured by biotinylated probe aFST – biochemical, small-molecule microarray, fluorescence 635/667, stem cell growth factor project, primary screen (AID 1086); conditions: higher = more signal;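 also: score merges 667 nm fluorescence with signal-to-noise of each printed compound spot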
[10] = binders of probe aHhip on microarray, primary screen, stem cell growth factor project, biochemical, small-molecule microarray, fluorescence 635/667 (AID 1087); conditions: higher = more signal;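 also: score merges spot fluorescence at 667nm with spot signal to noise ratio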

Pro-neuregulin-1, membrane-bound isoform (Homo sapiens), sequence (Q02297 whole entry, looked up, the tested form may be a part, canonical isoform): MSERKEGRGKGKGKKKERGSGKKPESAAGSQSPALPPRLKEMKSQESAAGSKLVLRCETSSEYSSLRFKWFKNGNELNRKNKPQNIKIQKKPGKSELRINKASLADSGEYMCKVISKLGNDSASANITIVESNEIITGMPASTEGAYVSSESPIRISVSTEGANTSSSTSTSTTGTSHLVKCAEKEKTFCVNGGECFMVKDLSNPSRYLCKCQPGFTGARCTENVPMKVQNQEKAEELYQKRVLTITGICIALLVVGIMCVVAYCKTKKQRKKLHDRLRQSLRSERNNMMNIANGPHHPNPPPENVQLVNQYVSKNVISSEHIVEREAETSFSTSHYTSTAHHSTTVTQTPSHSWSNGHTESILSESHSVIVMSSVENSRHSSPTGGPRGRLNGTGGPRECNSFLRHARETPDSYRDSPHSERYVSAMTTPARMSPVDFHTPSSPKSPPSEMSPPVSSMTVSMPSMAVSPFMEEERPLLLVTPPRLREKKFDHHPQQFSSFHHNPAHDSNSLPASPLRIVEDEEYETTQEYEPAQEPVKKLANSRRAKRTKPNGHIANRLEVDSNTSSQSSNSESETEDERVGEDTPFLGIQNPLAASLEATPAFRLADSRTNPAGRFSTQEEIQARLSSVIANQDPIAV
Neurogenic locus notch homolog protein 2 (Homo sapiens), sequence (Q04721 whole entry, looked up, canonical isoform): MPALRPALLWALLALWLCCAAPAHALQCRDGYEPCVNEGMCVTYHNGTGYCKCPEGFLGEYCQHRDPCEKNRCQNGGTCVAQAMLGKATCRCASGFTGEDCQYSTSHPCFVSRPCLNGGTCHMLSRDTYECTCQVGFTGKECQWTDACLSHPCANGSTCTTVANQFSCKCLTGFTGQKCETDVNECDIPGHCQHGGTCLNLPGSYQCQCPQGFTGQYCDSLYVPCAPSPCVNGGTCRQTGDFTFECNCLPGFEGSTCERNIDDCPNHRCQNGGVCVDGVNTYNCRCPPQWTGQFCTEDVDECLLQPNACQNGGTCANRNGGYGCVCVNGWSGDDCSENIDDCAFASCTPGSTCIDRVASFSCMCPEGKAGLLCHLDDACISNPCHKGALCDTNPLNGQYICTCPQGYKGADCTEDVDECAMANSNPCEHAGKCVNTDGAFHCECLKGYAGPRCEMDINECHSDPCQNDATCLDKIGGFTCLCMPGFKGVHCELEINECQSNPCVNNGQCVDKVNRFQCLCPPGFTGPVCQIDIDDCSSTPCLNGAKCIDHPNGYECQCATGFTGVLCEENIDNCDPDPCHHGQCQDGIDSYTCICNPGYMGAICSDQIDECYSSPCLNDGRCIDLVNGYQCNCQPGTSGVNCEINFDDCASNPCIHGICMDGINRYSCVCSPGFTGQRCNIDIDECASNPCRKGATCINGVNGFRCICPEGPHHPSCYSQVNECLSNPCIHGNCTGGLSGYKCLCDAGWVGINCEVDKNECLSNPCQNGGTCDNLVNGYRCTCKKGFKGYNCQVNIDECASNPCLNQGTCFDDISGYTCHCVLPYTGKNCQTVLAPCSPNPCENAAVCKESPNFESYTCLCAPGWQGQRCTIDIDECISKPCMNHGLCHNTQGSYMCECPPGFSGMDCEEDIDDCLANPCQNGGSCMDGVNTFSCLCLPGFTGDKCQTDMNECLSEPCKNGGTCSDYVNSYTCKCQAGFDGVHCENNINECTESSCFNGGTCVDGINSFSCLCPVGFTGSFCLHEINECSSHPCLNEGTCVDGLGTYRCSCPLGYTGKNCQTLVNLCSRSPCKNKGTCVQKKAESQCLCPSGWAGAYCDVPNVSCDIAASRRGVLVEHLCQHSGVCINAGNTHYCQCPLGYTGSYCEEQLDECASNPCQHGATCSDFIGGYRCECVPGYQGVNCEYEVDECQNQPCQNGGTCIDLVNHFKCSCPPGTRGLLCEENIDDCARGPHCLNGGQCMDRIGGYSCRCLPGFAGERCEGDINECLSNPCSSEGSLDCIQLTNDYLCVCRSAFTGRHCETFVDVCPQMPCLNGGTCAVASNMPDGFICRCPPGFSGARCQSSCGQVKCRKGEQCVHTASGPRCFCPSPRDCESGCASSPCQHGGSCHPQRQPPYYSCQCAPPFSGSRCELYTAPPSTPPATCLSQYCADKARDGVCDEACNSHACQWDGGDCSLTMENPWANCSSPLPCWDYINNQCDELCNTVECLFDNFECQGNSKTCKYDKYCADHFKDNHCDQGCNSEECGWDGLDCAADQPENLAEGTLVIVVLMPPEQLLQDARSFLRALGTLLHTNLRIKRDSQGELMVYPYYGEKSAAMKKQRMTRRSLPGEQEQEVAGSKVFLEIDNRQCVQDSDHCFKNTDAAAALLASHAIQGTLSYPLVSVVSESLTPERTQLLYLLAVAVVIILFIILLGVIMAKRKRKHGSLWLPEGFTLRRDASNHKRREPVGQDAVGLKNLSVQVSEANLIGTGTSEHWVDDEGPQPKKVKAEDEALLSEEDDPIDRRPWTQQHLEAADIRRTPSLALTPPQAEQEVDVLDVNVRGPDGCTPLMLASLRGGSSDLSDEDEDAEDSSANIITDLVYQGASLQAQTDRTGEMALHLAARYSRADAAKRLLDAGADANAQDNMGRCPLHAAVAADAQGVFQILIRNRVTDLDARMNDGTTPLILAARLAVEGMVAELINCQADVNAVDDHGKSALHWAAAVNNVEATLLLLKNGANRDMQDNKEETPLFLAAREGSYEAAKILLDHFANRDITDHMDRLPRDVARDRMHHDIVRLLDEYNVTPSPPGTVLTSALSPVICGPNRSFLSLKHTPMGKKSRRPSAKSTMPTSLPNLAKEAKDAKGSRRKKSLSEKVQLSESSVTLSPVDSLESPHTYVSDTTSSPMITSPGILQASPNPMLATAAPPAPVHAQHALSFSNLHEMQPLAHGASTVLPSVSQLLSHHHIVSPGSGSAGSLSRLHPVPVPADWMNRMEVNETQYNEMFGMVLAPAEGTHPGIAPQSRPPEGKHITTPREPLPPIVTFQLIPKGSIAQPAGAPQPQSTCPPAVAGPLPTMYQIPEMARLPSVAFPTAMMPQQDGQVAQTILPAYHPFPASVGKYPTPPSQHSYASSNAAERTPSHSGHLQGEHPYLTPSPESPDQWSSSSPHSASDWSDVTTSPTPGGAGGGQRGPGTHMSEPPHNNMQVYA

| Structure (SMILES) | composite z-score [1] | composite z-score [2] | composite z-score [3] | composite z-score [4] | composite z-score [5] | composite z-score [6] | composite z-score [7] | z-score [8] | composite z-score [9] | composite z-score [10] |
| --- | --- | --- | --- | --- | --- | --- | --- | --- | --- | --- |
| CCc1cc2c(nc1CC)CCN(CCC(C)=NO[C@H](C)c1cn([C@@H]3COC[C@H]3O)nn1)C2 | -0.141 | -0.0699 | -0.0015 | 0.0444 | 0.199 | -0.174 | -0.365 | -0.0345 (inactive) | 0.224 | -0.0994 |
| COC(=O)CC=C[C@@H](C)[C@@H](C=NOCC[C@@H]1C=C[C@H](OC(C)=O)[C@@H](COC(C)=O)O1)OC | -0.413 | 0.174 | 0.0144 | 0.502 | 0.193 | -0.0568 | 0.813 | 0.799 (inactive) | 0.0492 | 0.0053 |
| CCN1C(=O)[C@H]2[C@H]3[C@H](O)[C@H](O)CC(=O)[C@H]3CC[C@H]2C1=O | -0.652 | 0.481 | -0.0566 | 0.39 | 0.132 | 0.298 | 0.81 | 0.276 (inactive) | 0.0722 | 0.0373 |
| Cn1c(=O)n2n(c1=O)[C@H]1[C@H](O)[C@@H]3O[C@@H]3C(=O)[C@H]1CC2 | -0.439 | 0.197 | -0.128 | 0.355 | 0.584 | -0.208 | 0.712 | 0.101 (inactive) | 0.95 | 0.0053 |
| CCOC(=O)C1=NO[C@]2(C=C(Br)C3(OCCCO3)[C@H]3O[C@H]32)C1 | 0.0733 | 2.19 | -0.116 | -0.229 | -0.212 | -0.722 | -0.208 | 0.293 (inactive) | -0.132 | -0.0726 |
| CC(=O)OC[C@H]1O[C@H](C#Cc2ccccc2)C=C[C@@H]1OC(C)=O | -0.306 | -0.0613 | -0.0474 | 0.346 | 0.32 | 0.232 | -0.11 | -0.284 (inactive) | 0.0157 | 0.281 |
| CO[C@H]1COC(=O)CC=C[C@@H](C)[C@H](OC)COC(=O)CCC[C@@H]1C | -0.344 | 1.58 | -0.187 | 0.238 | -0.438 | -0.35 | -0.137 | 0.444 (inactive) | -0.126 | 0.176 |
| C=COC[C@@H]1CN2[C@@H](CC[C@@H](C)[C@@H]2c2ccc(Br)cc2)C(=O)O1 | -0.154 | 0.436 | -0.158 | -0.134 | -0.898 | -0.0605 | 0.673 | 0.151 (inactive) | -0.171 | 0.643 |
| CCOC(=O)[C@H](CC(C)C)NC(=O)CCC1CC(OC(=O)NCc2cccc3ccccc23)CC2(CCCC(COC(=O)NCCOc3ccccc3)O2)O1 (stereo not given in full) | -0.646 | 0.374 | -0.016 | 0.273 | 1.2 | 0.647 | 1.01 | 1.67 (inactive) | 0.0697 | 0.224 |
| CO[C@H]1COC(=O)CC=C[C@@H](C)[C@H](OC)COC(=O)[C@@H]2CCCN2C(=O)CC=C[C@@H]1C | -0.479 | 2.11 | -0.17 | -0.0728 | -0.162 | -0.591 | 0.87 | -0.273 (inactive) | 0.374 | -0.169 |
| COC(=O)CC=C[C@@H](C)[C@@H](C=NO[C@H](C)c1cn([C@H](CO)Cc2ccccc2)nn1)NS(=O)(=O)c1ccc(C)cc1 | -0.468 | 2.12 | -0.165 | -0.147 | -0.303 | -0.211 | 0.0224 | -0.25 (inactive) | 0.227 | -0.251 |
| C=Cc1ccc([C@H]2N[C@H](C(=O)O)CC[C@@H]2C)cc1 | -0.372 | 0.056 | -0.156 | 0.145 | -0.226 | -0.284 | 0.564 | 1.35 (inactive) | -0.0301 | 0.0399 |
| CCOC(=O)[C@H](CC(C)C)NC(=O)CCC1CC(OC(=O)NCCc2ccc(F)cc2)CC2(CCCC(COC(=O)NCC3CCCCC3)O2)O1 (stereo not given in full) | -0.595 | 0.101 | -0.0652 | 0.817 | 0.482 | 0.301 | 1.1 | 0.605 (inactive) | -0.0627 | -0.19 |
| CO[C@@H]1COC(=O)CC=C[C@@H](C)[C@H](OC)COC(=O)[C@@H](C)COC(=O)CC=C[C@H]1C | -0.404 | 0.812 | 0.553 | -0.552 | -1.27 | -0.245 | -0.844 | -0.182 (inactive) | -0.387 | 0.312 |
